Results reported in PubChem BioAssay (NCATS).
Records with an inconclusive call do not appear. Calls of active or inactive are those of the source. Calls follow the shape of the full dose curve; tested in HEK293 reporter line.

Tests used:
[1] = qHTS for Inhibitors of the Functional Ribonucleoprotein Complex (vRNP) of Lassa (LASV) Arenavirus: LASV Primary Screen - GLuc reporter signal (AID 1347082); conditions: LASV minigenome vRNP, Gaussia luciferase reporter; series mostly up to 57.5 µM; also: nearly all actives have a fitted effect of over 60% in size
[2] = qHTS for Inhibitors of the Functional Ribonucleoprotein Complex (vRNP) of Lassa (LASV) Arenavirus: Viability assay - alamar blue signal for LASV Primary Screen (AID 1347083); conditions: cell viability, alamar blue fluorescence (LASV minigenome counter-screen); series mostly up to 57.5 µM; also: nearly all actives have a fitted effect of over 80% in size
[3] = qHTS for Inhibitors of the Functional Ribonucleoprotein Complex (vRNP) of Lymphocytic Choriomeningitis Arenaviruses (LCMV): Viability assay - alamar blue signal for LCMV Primary Screen (AID 1347085); conditions: alamar blue viability counter-screen, LCMV vRNP screen cells; series mostly up to 57.5 µM; also: nearly all actives have a fitted effect of over 80% in size

Measured: Potency

O=c1[nH]c(=O)n([C@H]2C[C@H](O)[C@@H](CO)O2)cc1I
inactive: [1] | [2] | [3]

NS(=O)(=O)c1cc2c(cc1C(F)(F)F)NC(Cc1ccccc1)NS2(=O)=O (stereo not given)
inactive: [1] | [2] | [3]

O=C(O)[C@H](O)c1ccccc1
inactive: [1] | [2] | [3]

NS(=O)(=O)c1cc(C2(O)NC(=O)c3ccccc32)ccc1Cl (stereo not given)
inactive: [1] | [2] | [3]

Cc1ccc(C(=O)c2ccc(CC(=O)O)n2C)cc1
inactive: [1] | [2] | [3]

COc1cc(/C=C/C(N)=O)cc(OC)c1OC
inactive: [1] | [2] | [3]

NC(=O)N1c2ccccc2C=Cc2ccccc21
inactive: [1] | [2] | [3]

CC(C)=CCC[C@@](C)(O)[C@H]1CC=C(C)CC1
inactive: [1] | [2] | [3]

CCOC(=O)[C@H](CCc1ccccc1)N[C@@H](C)C(=O)N1[C@H](C(=O)O)C[C@H]2CCCC[C@@H]21
inactive: [1] | [2] | [3]

CC(=O)CC(c1ccc([N+](=O)[O-])cc1)c1c(O)c2ccccc2oc1=O (stereo not given)
inactive: [1] | [2] | [3]

Cc1nnc(C(C)C)n1C1C[C@H]2CC[C@@H](C1)N2CC[C@H](NC(=O)C1CCC(F)(F)CC1)c1ccccc1 (stereo not given in full)
inactive: [1] | [2] | [3]

Cc1cc(=O)n(-c2ccccc2)n1C
inactive: [1] | [2] | [3]

CCOC(=O)c1ccc(O)c(O)c1
inactive: [1] | [2] | [3]

CC(C)=CCC1C(=O)N(c2ccccc2)N(c2ccccc2)C1=O
inactive: [1] | [2] | [3]

NS(=O)(=O)c1ccc(C(=O)O)cc1
inactive: [1] | [2] | [3]

CCN1CCCC1CN (stereo not given)
inactive: [1] | [2] | [3]

CC(=O)N[C@@H](CC(C)C)C(=O)O
inactive: [1] | [2] | [3]

COc1ccc(C2CNC(=O)C2)cc1OC1CCCC1 (stereo not given)
inactive: [1] | [2] | [3]

Cn1nnc2c(C(N)=O)ncn2c1=O
inactive: [1] | [2] | [3]

CCCCC(CC)CNC(=O)CC(C)OC(=O)CCC(=O)O (stereo not given)
inactive: [1] | [2] | [3]

Cc1cnc(NC(=O)C2=C(O)c3ccccc3S(=O)(=O)N2C)s1
inactive: [1] | [2] | [3]

O=c1[nH]c(=O)n([C@H]2O[C@H](CO)[C@@H](O)[C@@H]2O)cc1/C=C\Br
inactive: [1] | [2] | [3]

O=C(NCN1CCOCC1)c1cnccn1
inactive: [1] | [2] | [3]

CNNCc1ccc(C(=O)NC(C)C)cc1
inactive: [1] | [2] | [3]

Clc1ccccc1N1CCNCC1
inactive: [1] | [2] | [3]

CC(=O)N(CC(O)CO)c1c(I)c(C(=O)NCCO)c(I)c(C(=O)NCC(O)CO)c1I (stereo not given)
inactive: [1] | [2] | [3]

CC(C)(N)Cc1ccccc1Cl
inactive: [1] | [2] | [3]

CCN1CCN(C(=O)N[C@@H](C(=O)N[C@@H]2C(=O)N3[C@@H]2SC(C)(C)[C@H]3C(=O)O)c2ccccc2)C(=O)C1=O
inactive: [1] | [2] | [3]

COCCOCC(OC)OC
inactive: [1] | [2] | [3]

CC(C)(C)c1ccc(O)cc1
inactive: [1] | [2] | [3]

CCC(C)(CN(C)C)OC(=O)c1ccccc1 (stereo not given)
inactive: [1] | [2] | [3]

CC(=O)OC[C@H]1O[C@@H](OC(C)=O)[C@H](OC(C)=O)[C@@H]1OC(C)=O
inactive: [1] | [2] | [3]

CCCC(O)C(CC)CO (stereo not given)
inactive: [1] | [2] | [3]

O=C(O)CNC(=O)c1ccccc1
inactive: [1] | [2] | [3]

CC(C)C[C@H]1C(=O)N2CCC[C@H]2[C@]2(O)O[C@](NC(=O)[C@@H]3C=C4c5cccc6[nH]c(Br)c(c56)C[C@H]4N(C)C3)(C(C)C)C(=O)N12
inactive: [1] | [2] | [3]
